Compounds with a hit are over-represented: about 27% of the library has one in this group of screens.
CYP2C19 inh = blockers of cytochrome P450 2C19 activity – biochemical, luminescence, ADME assay, primary screen | P33261 | CYP2C19 Supersomes, luciferin-H EGE luminescence, 30 min | inhibition, % at 5 µM | hit rate 21% among 96,000;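 active = CYP2C19 inhibition above a set limit at 5 µM in the primary screen, cut at about 50% in these data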
CYP2C19 act = human CYP2C19 activators, primary screen, biochemical, luminescence; Cytochrome P450 2C19 (Homo sapiens), P33261; recombinant CYP2C19, luciferin-H EGE luminescence; hits give high values; 0 = fully inhibited enzyme, 1 = untreated enzyme; AID 1025, 2008; 96,000 tested, under 10 active; activation factor at 5 µM;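 active = activation factor of at least 2 at 5 µM in the primary screen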
CYP2C9 inhib = blockers of cytochrome P450 2C9 activity – biochemical, luminescence, ADME assay, primary screen; CYP2C9 Supersomes, luciferin-H conversion; P11712; hit rate 20% among 96,000; inhibition, % at 5 µM;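 active = blocking of liver enzyme CYP2C9 beyond about 50% at 5 µM, limit read from the data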
Target sequence (P11712 whole entry, looked up): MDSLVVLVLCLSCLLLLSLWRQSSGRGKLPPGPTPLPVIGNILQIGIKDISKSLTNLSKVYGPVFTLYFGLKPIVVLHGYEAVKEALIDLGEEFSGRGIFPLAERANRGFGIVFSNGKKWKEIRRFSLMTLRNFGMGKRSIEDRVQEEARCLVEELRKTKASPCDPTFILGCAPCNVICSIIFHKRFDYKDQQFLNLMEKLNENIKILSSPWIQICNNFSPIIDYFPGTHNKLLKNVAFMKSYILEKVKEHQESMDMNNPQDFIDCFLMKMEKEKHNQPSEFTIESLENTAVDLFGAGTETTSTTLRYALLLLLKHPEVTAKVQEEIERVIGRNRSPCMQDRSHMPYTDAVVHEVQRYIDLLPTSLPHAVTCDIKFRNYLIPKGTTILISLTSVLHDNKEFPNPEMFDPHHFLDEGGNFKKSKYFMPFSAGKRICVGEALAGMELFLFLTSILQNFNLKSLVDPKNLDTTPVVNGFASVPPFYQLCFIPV
Cav32 inh = Cav3.2 calcium influx blockers – cell-based, Fluo-4 calcium fluorescence, FDSS, MLSMR library, primary screen; hit rate 4% among 100,000; Cav3.2-expressing cells; hits give low values; AID 449739, 2010; B-score at 10 µM; Voltage-dependent T-type calcium channel subunit alpha-1H (Homo sapiens), O95180;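 active = single-dose well whose peak fluorescence ratio is a statistical outlier from its plate by either plate-standardised score or position-corrected B-score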
CYP2C9 act = human CYP2C9 activators, primary screen, biochemical, luminescence; Cytochrome P450 2C9 (Homo sapiens), P11712; recombinant CYP2C9, luciferin-H conversion; hits give high values; factor 1 = untreated enzyme, 0 = blocked; activation factor at 5 µM; hit rate 1.4% among 96,000; AID 1024, 2008;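 active = activation factor of 2 or more for CYP2C9 at a 5 µM dose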
Numbers stand for hits; . = inactive; / = no result shown.

SMILES	CYP2C19 inh	CYP2C19 act	CYP2C9 inhib	Cav32 inh	CYP2C9 act
COc1cccc(NC2=NC3(CCCCC3)N=C(N)N2)c1	.	.	.	.	.
Cc1cc(C)c(C(=O)OCCNC(=O)c2cccnc2)cc1C	74	.	71	.	.
COc1cc(C2CC(=O)c3c([nH]c(C(=O)OCCOC(C)C)c3C)C2)cc(OC)c1OC (stereo unspecified)	.	.	79	-4.7	.
O=C(CSc1nnnn1-c1ccccc1)CSc1nnnn1-c1ccccc1	98	.	72	.	.
O/N=C/c1ccccc1Oc1ccccc1	73	.	.	.	.
O=C(CCn1cccc1)N1CCc2ccccc21	51.5	.	.	.	.
COCCNC(=O)CN1CCC(NC(=O)Nc2ccc(C(F)(F)F)cc2)CC1	.	.	.	.	.
CCOC(=O)N1CCN(C(=O)C(CC)n2nc(C)c3sc4ccccc4c3c2=O)CC1 (stereo unspecified)	.	.	58.5	.	.
COc1ccccc1C(=O)NC(=S)N1CCCc2ccccc21	.	.	.	.	.
c1c2c(cc3sc(N4CCCCC4)nc13)OCO2	84	.	.	/	.
Cc1ccc(-n2nnnc2SCC(=O)c2cc(C)n(-c3cc(C)on3)c2C)c(C)c1	.	.	.	.	.
NC(=O)/C=C\C(=O)Nc1cccc(C(F)(F)F)c1	.	.	.	/	.
Cc1ccc(SCc2[nH]nc3c2C(C(C)C)C(C#N)=C(N)O3)cc1 (stereo unspecified)	.	.	52.5	.	.
CN(C(=O)c1ccncc1)c1nnc(-c2cnccn2)s1	89.2	.	96.8	.	.
C#CCNC(=O)C1=C[C@@H](c2coc3ccccc3c2=O)C[C@@H](OCCCCO)O1	/	/	/	.	/
COc1ccc(NC(=O)C(CCS(C)(=O)=O)N2C(=O)c3ccccc3C2=O)cc1 (stereo unspecified)	.	.	.	.	.
COc1ccc(OC)c(-n2c(C)ccc2-c2ccc(S(C)(=O)=O)cc2)c1	96.4	.	98.5	.	.
O=C(/C=N/O)NCc1ccncc1	.	.	.	-7.99	.
FC(F)Sc1ccc(NC(=S)NC2CCCCC2)cc1	75	.	.	.	2.4
CC(=O)C(Sc1nn(C)c(=S)s1)C(=O)Nc1ccccc1 (stereo unspecified)	.	.	96	.	.
COc1ccc(C(=O)CSc2nnc(-c3cccnc3)n2Cc2ccco2)cc1	53.3	.	57.3	.	.
CCCn1c(=O)c2ccccc2n2c(SCc3nc4ccccc4s3)nnc12	90	.	72	.	.
O=C(CCn1c(=O)sc2ccccc21)NCCC1=CCCCC1	88	.	.	.	.
Cc1nn(C)cc1CNC(=O)c1ccc(Br)o1	.	.	.	.	.
Cc1c(C)n(CC(O)CN2CCOCC2)c2ccccc12 (stereo unspecified)	.	.	.	.	.
SMILES	CYP2C19 inh	CYP2C19 act	CYP2C9 inhib	Cav32 inh	CYP2C9 act
CCOc1ccccc1NC(=O)CSc1nc2cccnc2n1C	65.7	.	.	.	.
CCN(CC)C(=O)N1CCC(NC(=O)c2ccccc2)CC1	.	.	.	.	.
O=C(CS(=O)c1ccc(C(F)(F)F)cc1[N+](=O)[O-])Oc1ccc(Cl)cc1 (stereo unspecified)	.	.	.	.	.
O=C(C1COc2ccccc2O1)N1CCn2c(nc3ccccc32)C1 (stereo unspecified)	85	.	.	.	.
O=C(CSc1nc2c(sc3ccccc32)c(=O)n1CCO)NCc1ccco1	.	.	.	.	.
Cc1ccc(C(C)C)c(OCC(=O)Nc2ccccc2N2CCN(C)CC2)c1	69	.	87	.	.
CCCCOc1ccc2c(C)cc(=O)oc2c1OCCCC	/	/	/	.	/
Cn1c(-c2c(N)n(CCCc3ccccc3)c3nc4ccccc4nc23)nc2ccccc21	.	.	.	.	.
O=C(Cn1ncc2c(=O)oc3ccccc3c21)N1CCCc2ccccc21	.	.	66.7	.	.
Cc1ccc(SCCNC(=S)Nc2cc(C)ccc2C)cc1	54	.	.	-4.1	.
COc1ccc(NS(=O)(=O)c2ccc(OCC(=O)N3CCCC3)cc2)cc1	.	.	.	.	.
CCc1c(C)nc(N)n2c(SCC(=O)N3CCCc4ccccc43)nnc12	.	.	.	.	.
Cc1ccc(S(=O)(=O)CC(=O)Nc2ccc(S(=O)(=O)Nc3onc(C)c3C)cc2)cc1	.	.	67	.	.
O=C1CCC/C1=c1\s/c(=C\c2cccnc2)c(=O)n1-c1ccccc1	.	.	.	.	.
CCOC(=O)c1nnc(-c2cccs2)nc1NC(C)C	.	.	.	.	.
CCOC(=O)C1CCN(c2cc(=O)n(Cc3ccc(F)cc3)c(=O)[nH]2)CC1	.	.	.	.	.
CCCCn1nnnc1SCC(=O)NNC(=O)C1CCCCC1	.	.	.	.	.
Cc1nc2ncnn2c(N2CCCC(C(=O)Nc3ccc4c(c3)CCC4)C2)c1C (stereo unspecified)	.	.	66	.	.
Cc1ccc(OC(C)C)c(CN(CCO)CCO)c1	.	.	.	.	.
CCOC(=O)c1cn2cccnc2n1	.	.	.	.	.
Cc1noc(C)c1C(=O)OCC(=O)c1ccc[nH]1	.	.	85	.	.
Cc1cccc(N2CCN(C(=O)C3CCCN(S(=O)(=O)c4c(C)noc4C)C3)CC2)c1C (stereo unspecified)	/	/	/	.	/
Cc1ccc(S(=O)(=O)N/N=C\C=C\c2ccccc2)cc1	.	.	83.5	.	.
Cc1ccc(C)c(NS(=O)(=O)c2c(C)nn(C)c2C)c1	.	.	.	.	.
OC1CCCN(c2c3c(nc4cc(-c5cccc(Cl)c5)nn24)CCC3)C1 (stereo unspecified)	/	/	/	.	/
SMILES	CYP2C19 inh	CYP2C19 act	CYP2C9 inhib	Cav32 inh	CYP2C9 act
Cc1ccc(C)c(NC(=O)CSc2nnc(-c3ccccc3)n2N)c1	63	.	.	.	.
Cc1cccc(NC(=O)CSc2nnc(-c3ccncc3)n2C)c1	80	.	52	.	.
O=S(=O)(c1ccc(Br)cc1)N1CCN(c2ccc3nnc(-c4ccccc4)n3n2)CC1	60	.	80	.	.
CCS(=O)(=O)N1CCC(C(=O)NCc2ccc(F)cc2Cl)CC1	.	.	.	.	.
COc1ccc(C2SCC(C(=O)NCc3ccc(F)cc3)N2C(C)=O)cc1 (stereo unspecified)	.	.	.	.	.
CCOC(=O)c1nnn(CC(=O)N2N=C(c3cccc4ccccc34)CC2c2ccccc2)c1C(=O)OCC (stereo unspecified)	/	/	/	-5.51	/
CSc1nnc(Nc2ccccc2C)s1	68	.	.	.	.
